# TEAD-YAP inh: TEAD-YAP interaction inhibition, primary screen, TEAD-YAP interaction inhibitor project, luminescence, HEK-TIYL cells | TEAD-Gal4/YAP UAS-luciferase luminescence | inhibition, % at 9.12 µM | actives 1.4% (n = 640,000) | AID 1259422, 2018; in the data active = inhibition above about 32%;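 note: 0% = median of test compound wells and 100% = reference inhibitor wells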
# GPR151 ag: activators of human GPR151, primary screen, cell-based, PathHunter beta-arrestin, luminescence; G-protein coupled receptor 151 (Homo sapiens), Q8TDV0; PathHunter beta-arrestin GPR151 cells; activation, % at 11.2 µM; actives 1% (n = 650,000); AID 1508602, 2020; in the data active = activation above about 4.9%;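 note: 0% = median of compound wells and 100% = cells with positive control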
# FBW7 act: FBW7 E3 ligase activators, primary screen, biochemical, AlphaScreen, human. F-box/WD repeat-containing protein 7 (Homo sapiens), Q969H0. AlphaScreen FBW7–phospho-cyclin E peptide binding, activator screen. normalized activity (activation), % at 26.1 µM. actives 0.13% (n = 650,000); in the data active = normalized activity above about 1.9%;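 note: purified mutant Fbw7 with reduced substrate affinity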
# MITF primary: MITF inhibitors, primary screen, biochemical, AlphaScreen, human; AlphaScreen MITF homodimerization, bead proximity signal; inhibition, % at 2.6 µM; actives 0.91% (n = 650,000); in the data active = inhibition above about 50%;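 note: 0% = vehicle wells with protein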
# Target sequence (O75030 whole entry, looked up): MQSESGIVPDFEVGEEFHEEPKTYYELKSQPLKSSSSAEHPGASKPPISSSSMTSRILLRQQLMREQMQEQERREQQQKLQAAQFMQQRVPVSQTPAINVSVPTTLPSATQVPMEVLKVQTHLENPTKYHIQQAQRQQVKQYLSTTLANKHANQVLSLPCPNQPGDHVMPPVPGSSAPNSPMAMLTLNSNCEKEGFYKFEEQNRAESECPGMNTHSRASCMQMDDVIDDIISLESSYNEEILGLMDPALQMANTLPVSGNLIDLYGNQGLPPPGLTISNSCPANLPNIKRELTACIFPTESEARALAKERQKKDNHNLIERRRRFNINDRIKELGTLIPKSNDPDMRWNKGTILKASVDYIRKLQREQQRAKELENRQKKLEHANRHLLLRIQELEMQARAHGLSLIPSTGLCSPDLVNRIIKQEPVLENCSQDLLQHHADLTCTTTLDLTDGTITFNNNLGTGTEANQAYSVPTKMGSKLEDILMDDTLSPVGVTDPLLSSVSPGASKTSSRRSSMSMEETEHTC
# MITF confirm: MITF inhibitors, retest of hits, confirmation, biochemical, AlphaScreen, triplicate. actives 16% (n = 4,700). AlphaScreen MITF homodimerization, biotin/His-MITF beads. shares compounds with MITF primary. inhibition, % at 2.6 µM;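 active = inhibition above a cutoff derived from the DMSO control wells, cut at about 28% in these data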;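 note: 0% = MITF dimer wells with DMSO only; inhibitors lower the bead chemiluminescence by keeping MITF from dimerizing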
# AS interf DR: AlphaScreen optical interference compounds, dose response, counter-screen, biochemical, HTS. actives 6% (n = 480). shares compounds with MITF primary. AlphaScreen optical interference counterscreen, cell-free. AID 1259373, 2018. IC50, µM; call rule not given here
# AS interf ctr: AlphaScreen optical interference compounds, counter-screen for MITF inhibitor project, biochemical, triplicate. shares compounds with MITF primary. LysRS AlphaScreen counterscreen, signal interference. inhibition, % at 2.6 µM. actives 7.6% (n = 4,700). AID 1259376, 2018;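 active = inhibition above a cutoff derived from the DMSO control wells, cut at about 30% in these data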
# Active calls of the source: *; . = not tested or not shown; ! = not active in a repeat. Only some compounds are listed: those with a hit (about 3.5% of all), similar ones and a draw of the others.
SMILES,TEAD-YAP inh,GPR151 ag,FBW7 act,MITF primary,MITF confirm,AS interf ctr,others
CCOc1ccccc1CN(C)CCc1ccccn1,2,-1,0,89*,-7,15,
O=C(c1ccc(F)cc1)N1CCN(Cc2ccc(Br)cc2)CC1,12,1,0,62*,7,15,
CCOc1ccc(N/C=C/C(=O)c2ccco2)c([N+](=O)[O-])c1,-42,-1,0,-4,.,.,
C=CCc1ccccc1OCCOCCN1CCN(C)CC1,0,0,0,60*,-1,13,
COc1ccc(CC(=O)Nc2cc(Nc3ccccc3-c3ncn[nH]3)ccn2)cc1,13,-1,1,7,.,.,
O=C(NCc1nc2ccccc2[nH]1)c1ccnc(N2CCOCC2)c1,-1,-1,0,20,.,.,
CC(C)(C)c1nnc(NC(=O)CN2C(=O)C3C4C=CC(C4)C3C2=O)s1 (stereo not given),4,0,0,68*,1,-10,
CCNc1nc(NCc2nc3ccccc3[nH]2)c2ncn(-c3ccccc3)c2n1,-1,2,0,8,.,.,
Cc1cc(OCCN2CCN(C)CC2)ccc1[N+](=O)[O-],-32,-2,0,56*,6,11,
CC1(C)CC(=O)C2=C(C1)N(c1ccc(Br)cc1)C(N)=C(C#N)C2c1ccc(C(C)(C)C)s1 (stereo not given),-5,-2,0,52*,16,0,
O=C(Nc1c2c(nn1-c1ccc(Cl)cc1)CS(=O)(=O)C2)c1ccc(Cl)cc1,2,1,0,-1,.,.,
Cc1cccn2c(=O)c3c(nc12)CCN(C(=O)Nc1cccc(C(F)(F)F)c1)C3,7,-1,0,51*,7,17,
C=CCOC(=O)COc1ccc2c(=O)c(Oc3ccc(OC)cc3)coc2c1,7,0,0,75*,23,8,
CCOC(=O)c1cnc2c(C)cccc2c1Nc1ccc(OC)cc1OC,0,0,0,10,.,.,
O=C(c1ccco1)N1CCN(c2nccn3c(-c4cccc(F)c4)cnc23)CC1,-16,1,0,3,.,.,
Cc1cc2ncn(S(=O)(=O)c3ccc(Cl)c(Cl)c3)c2cc1C,4,-1,0,10,.,.,
Fc1ccc(CN2CCN(Cc3ccncc3)CC2)cc1,14,-1,1,83*,6,9,
Cc1ccc(S(=O)(=O)N2CCN(Cc3ccccc3[N+](=O)[O-])CC2)cc1,1,3,0,78*,9,15,
O=C(CN1C(=O)NC2(CCCCCC2)C1=O)NC(=O)NCc1ccco1,-4,-1,0,70*,71*,12,AS interf DR=>7.2
O=C(CSc1ccc(F)cc1)NC1CCCCC1N1C(=O)CSC1=O (stereo not given),-24,-1,0,2,.,.,
O=C(Nc1ncn[nH]1)c1cn(-c2ccccc2)nc1-c1cccs1,-6,0,0,-2,.,.,
COc1ccccc1C(=O)NCC(=O)N/N=C/c1cc([N+](=O)[O-])cc([N+](=O)[O-])c1O,-2,-1,0,9,.,.,
O=C(Nc1ccc(O)c(-c2nc3ccccc3s2)c1)c1ccccc1I,8,3,0,10,.,.,
CSc1cccc(CN2CCCC(CNC(=O)c3cccs3)C2)c1 (stereo not given),19,-3,1,16,.,.,
COc1ccc(C(=O)Nc2cc(C(=O)N(C)Cc3ccccc3)ccc2N2CC3CC(C2)c2cccc(=O)n2C3)cc1 (stereo not given),-5,-1,0,87*,13,-6,
SMILES,TEAD-YAP inh,GPR151 ag,FBW7 act,MITF primary,MITF confirm,AS interf ctr,others
CCN(CC)S(=O)(=O)c1cc(C(=O)Nc2ccc(Cl)cc2)ccc1Br,-28,2,0,72*,-6,-1,
O=C(CNCCc1ccccc1)Nc1ccc(C(=O)N2CCCCC2)cc1,-13,0,0,52*,10,19,
CCOc1cc(CN2CCC(C(=O)NCC3CCCO3)CC2)ccc1O (stereo not given),0,1,0,58*,1,-2,
CC(=O)NNC(=O)CSc1nnnn1-c1cccc(C(C)=O)c1,4,2,0,73*,4,16,
O=C(c1cn(-c2ccccc2)nc1C12CC3CC(CC(C3)C1)C2)N1CCOCC1,-3,0,0,59*,3,11,
COc1cccc(COC(=O)Nc2cc(F)c(-c3cn[nH]c3)cc2OCCN(C)C)c1,-5,0,1,80*,47*,5,
CCN1C(=O)/C(=C/c2cc(OC)ccc2OC)SC1=S,-1,2,0,2,.,.,
Cc1c(N/N=C(\C#N)C(=O)c2ccccc2)c(=O)n(-c2ccccc2)n1C,18,-1,-2,40,.,.,
CN(C)NC1=CC(=[N+]2CCCC2)CC(C)(C)C1,3,2,0,-10,.,.,
O=c1c(O)c(-c2ccc(O)cc2O)oc2cc(O)cc(O)c12,0,0,0,67*!,43*,-7,AS interf DR=>6.5
O=S(=O)(O)c1cc(S(=O)(=O)O)c2cc(O)c(S(=O)(=O)O)cc2c1,7,-1,-1,60*,67*,14,AS interf DR=>6.5
COc1ccc(-c2cc(NCCCN3CCCC3=O)ncn2)cc1,-11,0,0,-3,.,.,
O=C(CNc1cccc(Br)c1)N/N=C/c1cccc(Br)c1,12,0,0,17,.,.,
COc1ccc(CN2CCN(Cc3ccc(OC)c(Br)c3)CC2)c(OC)c1,-9,0,0,63*,2,5,
O=C(N/N=C/c1c(O)ccc2ccccc12)C1CC12CCC2 (stereo not given),-21,0,0,11,.,.,
Cc1cccc(C2C3=C(CC(C)(C)CC3=O)Nc3c2c(=O)n(C)c(=O)n3C)c1 (stereo not given),3,0,0,10,.,.,
CCOc1ccc(NC(=O)c2ccc(SCc3ccc(OC)cc3)c([N+](=O)[O-])c2)cc1,-4,0,0,10,.,.,
O=C1C(Sc2nc3ccccc3o2)=C(Sc2nc3ccccc3o2)C(=O)N1c1ccccc1,-26,0,0,5,.,.,
O=C(NCCc1ccc(O)cc1)c1cccc(-c2cccs2)c1,4,1,0,52*,41*,4,AS interf DR=>6.3
CS(=O)(=O)N1CCN(Cc2ccccn2)CC1,-6,-1,-1,77*,7,15,
O=P(OCCN1CCOCC1)(c1ccccc1)c1ccccc1,-1,2,0,57*,6,11,
CCc1ccc(NC(=O)c2cc(S(=O)(=O)N3CCCCC3CC)ccc2F)cc1 (stereo not given),-7,2,0,7,.,.,
CC(C)COc1ccc2c(c1)Sc1ccccc1N2CCN(C)C,3,1,0,54*,21,20,
CCCn1c2ccccc2c2nnc(SCC(=O)NC3CCCC3)nc21,-1,0,0,4,.,.,
COc1ccc(C)cc1N(CC(=O)Nc1ccc(F)cc1F)S(C)(=O)=O,-6,0,0,52*,-2,13,
CCC(=O)N(/C=C1\Sc2ccccc2C1=O)c1ccccc1,-1,-3,1,18,.,.,

# Screening data as filed in PubChem BioAssay.
